Some test systems named below: HCT-15 colon; HT29 colon; SNB-75 CNS; SNB-19 CNS; U251 CNS; PC-3 prostate; SK-MEL-5 melanoma; UACC-62 melanoma; LOX IMVI melanoma; SK-MEL-28 melanoma.
Experiment in all cases: NCI-60 one-dose screen, 48 h (100 = growth as untreated, 0 = no growth, -100 = all killed)
What all share (conditions): 10 µM unless noted

About 83,000 compounds went through this panel and 20% of them were active in at least one assay; those are over-represented in the sample as a whole.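 Treatment: one concentration, 48 hours, 96-well format. Scoring: percent growth, with anything below 10 considered active.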 Unmarked numbers belong to inactive results. Activity calls are given as the source filed them.

Turning to `C=C1C(=O)O[C@H]2[C@H]1CC/C(CNC(=O)/C=C/c1cc(OC)c(OC)c(OC)c1)=C\CC[C@@]1(C)O[C@@H]21`, the growth was 1.96% (active) in the assay on HCT-15 colon; -66.4% (active) in the assay with HT29 colon; 46.9% with SNB-75 CNS; 46.9% with SNB-19 CNS; 25.9% in the assay on U251 CNS; 37.1% with PC-3 prostate. In addition, the growth in the assay with SK-MEL-5 melanoma was 20.6%; in the assay with UACC-62 melanoma it was -36.3% (active); in the assay on LOX IMVI melanoma, -88% (active); in the assay with SK-MEL-28 melanoma, -32.7% (active).

For the compound `COc1cc(CNC(=O)CCCC/C=C/C(C)C)ccc1OCc1cn(-c2ccc(C(F)(F)F)cc2)nn1`, the growth is 59.7% with HCT-15 colon; 79% in the assay with HT29 colon; 49.7% with SNB-75 CNS; 76.1% with SNB-19 CNS; 46.7% in the assay with U251 CNS; 62.2% in the assay with PC-3 prostate. Further, the growth in the assay with SK-MEL-5 melanoma was 97.1%; in the assay on UACC-62 melanoma, 84.3%; with LOX IMVI melanoma it was 60.3%; in the assay on SK-MEL-28 melanoma it was 107%.

Turning to `C=CCNc1ccc2c3c(cccc13)C(=O)N(CC=C)C2=O`, the growth in the assay with HCT-15 colon was 97.4%; with HT29 colon, 105%; with SNB-75 CNS, 90.4%; with SNB-19 CNS, 100%; in the assay on U251 CNS, 103%; in the assay with PC-3 prostate it was 69.3%. Besides, the growth with SK-MEL-5 melanoma is 88.9%; in the assay on UACC-62 melanoma, 75.8%; in the assay with LOX IMVI melanoma, 92%; with SK-MEL-28 melanoma, 103%.

Regarding `CCOC(=O)C1=C(C)N(C)C(=O)N(C)C1c1ccccc1` (stereo not given), the growth in the assay with HCT-15 colon is 102%; in the assay on HT29 colon it was 97.8%; in the assay on SNB-75 CNS, 79.2%; in the assay on SNB-19 CNS it was 93.8%; with U251 CNS, 99.3%; in the assay on PC-3 prostate it was 92.7%. For the same compound, the growth in the assay with SK-MEL-5 melanoma is 93.3%; with UACC-62 melanoma, 86.7%; in the assay with LOX IMVI melanoma it was 96.1%; in the assay with SK-MEL-28 melanoma, 124%.

`CN1/C(=C/C=C/c2n(Cc3ccc4ccccc4c3)c(Cl)c(Cl)[n+]2Cc2ccc3ccccc3c2)Oc2ccccc21`: the growth is -72.9% (active) in the assay with HCT-15 colon; -79.7% (active) in the assay on HT29 colon; -63.6% (active) with SNB-75 CNS; -96.3% (active) in the assay on SNB-19 CNS; -97.3% (active) in the assay with U251 CNS; -78.4% (active) in the assay with PC-3 prostate. In addition, the growth in the assay on SK-MEL-5 melanoma was -99.4% (active); in the assay on UACC-62 melanoma, -94.4% (active); in the assay with LOX IMVI melanoma, -93.8% (active); in the assay with SK-MEL-28 melanoma, -89.5% (active).

Consider `CN(C)CCCN(CCC1CCCCC1)CCC1CCCCC1`, for which the growth in the assay with HCT-15 colon was 15%; in the assay on HT29 colon it was 7.47% (active); in the assay with SNB-75 CNS it was 62.2%; in the assay with SNB-19 CNS it was 86.7%; with U251 CNS, 12.3%; in the assay on PC-3 prostate it was 46.9%. In addition, the growth is -82.1% (active) in the assay with SK-MEL-5 melanoma, -78.5% (active) in the assay with UACC-62 melanoma, 5.93% (active) in the assay on LOX IMVI melanoma and -97.8% (active) in the assay on SK-MEL-28 melanoma.

Turning to `CNC(=O)c1cc(Oc2ccc3nc(NC(=O)c4cc(C(F)(F)F)cc(C(F)(F)F)c4)sc3c2)ccn1`, the growth is 32.1% with HCT-15 colon; 31.5% in the assay on HT29 colon; 28.5% in the assay on SNB-75 CNS; 15.5% in the assay on SNB-19 CNS; 14.2% with U251 CNS; 8.79% (active) in the assay with PC-3 prostate. Also, the growth in the assay with SK-MEL-5 melanoma is -39.9% (active); in the assay with UACC-62 melanoma, 2.25% (active); with LOX IMVI melanoma, 27.4%; with SK-MEL-28 melanoma, 26.4%.

In the case of `CCOc1ccc(N2C(=O)CCSC2=S)cc1`, the growth in the assay on HCT-15 colon is 101%; in the assay with HT29 colon it was 106%; in the assay on SNB-75 CNS, 90.5%; in the assay on SNB-19 CNS it was 94.7%; with U251 CNS, 102%; with PC-3 prostate it was 93.3%. Further, the growth in the assay on SK-MEL-5 melanoma was 98.9%; in the assay with UACC-62 melanoma it was 91.9%; with LOX IMVI melanoma, 96.5%; with SK-MEL-28 melanoma, 108%.

For `COC(=O)c1cc(-c2ccc(OC)c(OC)c2)[nH]c1N/N=C/c1c(Cl)cccc1Cl`, the growth in the assay with HCT-15 colon is 28.4%; with HT29 colon, 13.7%; in the assay on SNB-75 CNS it was 4.55% (active); in the assay on SNB-19 CNS, 36.1%; in the assay with U251 CNS it was 30.2%; in the assay with PC-3 prostate, 26.3%. Further, the growth in the assay on SK-MEL-5 melanoma was 12.7%; in the assay on UACC-62 melanoma it was 38.2%; with LOX IMVI melanoma it was 39.3%; in the assay with SK-MEL-28 melanoma, 56.4%.

Take `COc1cc(-c2ccc(-c3ccc(C(=N)N)s3)s2)cc(OC)c1OC`: the growth in the assay with HCT-15 colon was 13.6%; in the assay with HT29 colon it was 4.42% (active); in the assay with SNB-75 CNS, 75.5%; in the assay with SNB-19 CNS it was 47.6%; in the assay with U251 CNS, 1.13% (active); in the assay on PC-3 prostate it was 47.1%. In addition, the growth is 23.2% in the assay with SK-MEL-5 melanoma, 81.3% in the assay on UACC-62 melanoma, -63.3% (active) in the assay on LOX IMVI melanoma and 7.05% (active) in the assay on SK-MEL-28 melanoma.

As for `Cc1ccc2nc(/C=C/c3ccc(N(C)C)cc3)cc(C)c2c1`, the growth in the assay with HCT-15 colon is 18%; with HT29 colon it was 2.01% (active); in the assay on SNB-75 CNS it was 14.5%; with SNB-19 CNS, 26.2%; with U251 CNS, 26.2%; in the assay on PC-3 prostate it was 38.9%. The growth was 33.3% with SK-MEL-5 melanoma, 23.2% in the assay with UACC-62 melanoma, 34.1% in the assay on LOX IMVI melanoma and 48.1% in the assay on SK-MEL-28 melanoma.

With `O=C(Nc1ncc(Cc2cc(C(F)(F)F)ccc2Cl)s1)C(=S)N1CCOCC1`, the growth is 78.6% in the assay on HCT-15 colon; 95.1% in the assay with HT29 colon; 86.7% in the assay with SNB-75 CNS; 96.9% with SNB-19 CNS; 90.3% with U251 CNS; 81.3% with PC-3 prostate. Further, the growth in the assay with SK-MEL-5 melanoma is 96.6%; with UACC-62 melanoma, 72.6%; in the assay on LOX IMVI melanoma it was 90.5%; in the assay with SK-MEL-28 melanoma it was 114%.

On to `N#CC1=C(N)Oc2c(ccc3cccnc23)C1c1ccccc1` (stereo not given), for which the growth in the assay on HCT-15 colon was 28%; in the assay with HT29 colon it was 12.6%; in the assay on SNB-75 CNS, -6.14% (active); with SNB-19 CNS, 52.7%; with U251 CNS, 23.1%; in the assay on PC-3 prostate, 22.8%. Also, the growth in the assay on SK-MEL-5 melanoma is 6.58% (active); in the assay with UACC-62 melanoma, 47.2%; in the assay on LOX IMVI melanoma it was 33.7%; in the assay with SK-MEL-28 melanoma, 49.4%.

As for `CN1CCN(Cc2ccc(NC(=O)c3cncc(C#Cc4c(N)ncc5c(F)cccc45)c3)cc2C(F)(F)F)CC1`, the growth with HCT-15 colon is -83.7% (active); in the assay on HT29 colon it was -77.1% (active); in the assay on SNB-75 CNS, -81% (active); in the assay on SNB-19 CNS it was -97% (active); with U251 CNS, -88.4% (active); in the assay on PC-3 prostate it was -69.2% (active). The growth is -87.2% (active) in the assay on SK-MEL-5 melanoma, -93.3% (active) with UACC-62 melanoma, -96.1% (active) in the assay with LOX IMVI melanoma and -86.5% (active) with SK-MEL-28 melanoma.

Source of the values: PubChem BioAssay (NCI).
